# Records with an inconclusive call do not appear. Active and inactive are the calls of the source. How the source made its calls: active means hit-call score of the fitted dose curve at least 0.9, where 1 is the maximum; inconclusive means response in the unintended direction; inactive means score below 0.9.
# Tests used:
# [1] = biological target: rat Neonicotinoid receptor (NNR), Chrna7 (gene 25302) (UniProt Q05941); assay: NVS_LGIC_rNNR_BungSens: NovaScreen (NVS) Ligand-Gated Ion Channel Assay for rat Neonicotinoid receptor (NNR) (AID 2283315)
# rat Neonicotinoid receptor (NNR), Chrna7 (gene 25302), sequence (Q05941 whole entry, looked up): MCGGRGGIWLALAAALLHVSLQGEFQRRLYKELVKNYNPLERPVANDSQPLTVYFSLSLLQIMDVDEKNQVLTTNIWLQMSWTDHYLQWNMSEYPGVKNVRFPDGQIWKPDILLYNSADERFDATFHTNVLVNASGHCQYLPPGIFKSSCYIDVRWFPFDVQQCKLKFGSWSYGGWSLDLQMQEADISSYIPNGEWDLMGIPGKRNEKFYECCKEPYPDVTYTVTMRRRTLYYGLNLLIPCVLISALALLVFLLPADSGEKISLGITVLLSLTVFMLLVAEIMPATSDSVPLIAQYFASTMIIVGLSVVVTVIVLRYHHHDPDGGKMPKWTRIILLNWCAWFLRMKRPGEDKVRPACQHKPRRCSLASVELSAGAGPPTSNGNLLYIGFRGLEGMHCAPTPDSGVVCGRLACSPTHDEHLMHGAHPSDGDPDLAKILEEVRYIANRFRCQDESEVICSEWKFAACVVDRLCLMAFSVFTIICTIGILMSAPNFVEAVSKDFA
# How it was run: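 Radioligand displacement binding on rat cortical membranes, 2.5 h incubation, filtration and scintillation counting. Loss of specific binding fitted relative to DMSO.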
# [2] = biological target: bovine Gamma-Aminobutyric Acid Type A Receptor Agonist (GABAR Agonist), GABRA1 (gene 780973) (UniProt P08219); assay: NVS_LGIC_bGABAR_Agonist: NovaScreen (NVS) Ligand-Gated Ion Channel Assay for bovine Gamma-Aminobutyric Acid Type A Receptor Agonist (GABAR Agonist) (AID 2283338)
# bovine Gamma-Aminobutyric Acid Type A Receptor Agonist (GABAR Agonist), GABRA1 (gene 780973), sequence (P08219 whole entry, looked up): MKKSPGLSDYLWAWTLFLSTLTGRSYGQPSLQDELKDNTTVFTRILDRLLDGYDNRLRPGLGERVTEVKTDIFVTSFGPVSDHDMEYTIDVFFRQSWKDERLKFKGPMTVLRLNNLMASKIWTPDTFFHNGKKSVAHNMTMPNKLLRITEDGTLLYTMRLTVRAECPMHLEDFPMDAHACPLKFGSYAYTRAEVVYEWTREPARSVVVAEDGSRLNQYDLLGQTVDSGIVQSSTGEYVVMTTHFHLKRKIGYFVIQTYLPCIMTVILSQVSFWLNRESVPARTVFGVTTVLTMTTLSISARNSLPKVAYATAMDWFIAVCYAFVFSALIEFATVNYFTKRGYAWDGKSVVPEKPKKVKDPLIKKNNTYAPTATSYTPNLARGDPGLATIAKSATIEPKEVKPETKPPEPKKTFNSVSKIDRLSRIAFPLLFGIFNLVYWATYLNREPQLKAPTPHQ
# How it was run: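 Radioligand binding to bovine cerebellar membranes in agonist format, read by filter-based scintillation counting after 1 h. Primary screen in duplicate at 25 uM, with actives followed in concentration series. Gain of signal versus DMSO.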
# [3] = biological target: T1, Estrogen receptor (Homo sapiens) + Estrogen receptor beta (Homo sapiens) (UniProt P03372+Q92731); assay: OT_ER_ERaERb_0480: Odyssey Thera (OT) 8-hour HEK293T Protein-Complementation Assay for Estrogen Receptor-alpha/-beta Heterodimer (AID 2283352)
# T1 sequence (P03372 whole entry, looked up, the tested form may be a part): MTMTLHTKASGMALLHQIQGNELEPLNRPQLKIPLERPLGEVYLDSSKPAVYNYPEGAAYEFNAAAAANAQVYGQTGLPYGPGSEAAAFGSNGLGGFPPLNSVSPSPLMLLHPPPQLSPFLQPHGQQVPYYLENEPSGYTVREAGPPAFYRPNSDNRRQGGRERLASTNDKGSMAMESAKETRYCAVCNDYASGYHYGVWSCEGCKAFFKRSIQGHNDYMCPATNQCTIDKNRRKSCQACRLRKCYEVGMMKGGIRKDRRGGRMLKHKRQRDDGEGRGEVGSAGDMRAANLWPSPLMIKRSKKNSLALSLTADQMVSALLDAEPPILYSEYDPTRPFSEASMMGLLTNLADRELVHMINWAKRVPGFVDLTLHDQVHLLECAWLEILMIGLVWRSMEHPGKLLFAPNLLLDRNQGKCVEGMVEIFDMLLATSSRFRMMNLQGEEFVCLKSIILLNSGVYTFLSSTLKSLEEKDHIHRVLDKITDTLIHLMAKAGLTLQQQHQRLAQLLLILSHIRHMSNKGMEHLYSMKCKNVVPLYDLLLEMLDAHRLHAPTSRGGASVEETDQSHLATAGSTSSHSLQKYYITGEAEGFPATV
# T1 sequence (Q92731 whole entry, looked up, the tested form may be a part): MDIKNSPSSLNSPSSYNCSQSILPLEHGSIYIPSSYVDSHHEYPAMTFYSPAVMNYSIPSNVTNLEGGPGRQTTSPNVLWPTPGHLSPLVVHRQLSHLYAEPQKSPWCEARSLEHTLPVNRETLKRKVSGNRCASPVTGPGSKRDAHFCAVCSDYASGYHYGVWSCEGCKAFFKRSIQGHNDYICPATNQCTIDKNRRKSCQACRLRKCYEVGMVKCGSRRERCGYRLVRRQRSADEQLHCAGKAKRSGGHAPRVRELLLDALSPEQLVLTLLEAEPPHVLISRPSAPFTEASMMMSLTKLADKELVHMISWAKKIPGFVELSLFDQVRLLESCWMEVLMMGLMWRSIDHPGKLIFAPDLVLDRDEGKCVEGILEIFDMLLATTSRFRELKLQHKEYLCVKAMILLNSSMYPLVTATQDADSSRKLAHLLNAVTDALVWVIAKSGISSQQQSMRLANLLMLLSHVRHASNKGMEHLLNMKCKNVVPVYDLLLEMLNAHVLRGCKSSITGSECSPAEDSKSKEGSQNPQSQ
# How it was run: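 Fluorescence intensity readout from a protein-fragment complementation reporter in HEK293T; ER-alpha/ER-beta LBD heterodimer. Dosing 8 h. Gain-of-signal fit relative to DMSO negative control; laser scanning cytometry of whole-well cell population.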
# [4] = biological target: Androgen Receptor/SRC-1 Co-activator, AR (gene 367) (UniProt P10275); assay: OT_AR_ARSRC1_0480: Odyssey Thera (OT) 8-hour HEK293T Protein-Complementation Assay for Androgen Receptor/SRC-1 Co-activator (AID 2283354);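 further: hits raise the complementation signal above DMSO so AC50 marks enhancers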
# Androgen Receptor/SRC-1 Co-activator, AR (gene 367), sequence (P10275 whole entry, looked up, the tested form may be a part): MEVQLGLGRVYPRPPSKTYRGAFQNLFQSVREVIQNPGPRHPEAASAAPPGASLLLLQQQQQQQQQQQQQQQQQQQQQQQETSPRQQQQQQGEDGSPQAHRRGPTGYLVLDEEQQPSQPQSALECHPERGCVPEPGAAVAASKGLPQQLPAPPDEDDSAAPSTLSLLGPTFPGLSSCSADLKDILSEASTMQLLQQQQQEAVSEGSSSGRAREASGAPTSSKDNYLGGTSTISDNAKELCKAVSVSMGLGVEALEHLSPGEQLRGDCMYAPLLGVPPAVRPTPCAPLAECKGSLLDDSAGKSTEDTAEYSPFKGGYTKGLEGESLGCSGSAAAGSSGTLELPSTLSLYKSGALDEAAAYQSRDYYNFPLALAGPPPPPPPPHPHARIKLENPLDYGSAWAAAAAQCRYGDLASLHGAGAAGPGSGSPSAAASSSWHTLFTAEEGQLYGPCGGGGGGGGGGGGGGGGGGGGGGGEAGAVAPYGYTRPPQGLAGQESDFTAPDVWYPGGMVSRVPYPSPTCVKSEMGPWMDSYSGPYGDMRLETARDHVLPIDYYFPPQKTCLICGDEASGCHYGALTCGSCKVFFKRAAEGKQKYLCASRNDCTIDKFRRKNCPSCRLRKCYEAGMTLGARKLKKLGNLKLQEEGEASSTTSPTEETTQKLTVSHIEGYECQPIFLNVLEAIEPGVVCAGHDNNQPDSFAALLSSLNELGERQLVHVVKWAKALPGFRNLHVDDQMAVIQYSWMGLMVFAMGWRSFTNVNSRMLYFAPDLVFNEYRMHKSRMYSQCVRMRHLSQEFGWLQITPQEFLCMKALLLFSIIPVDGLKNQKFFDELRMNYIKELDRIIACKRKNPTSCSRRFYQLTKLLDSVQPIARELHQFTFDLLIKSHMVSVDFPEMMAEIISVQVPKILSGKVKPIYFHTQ
# How it was run: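 HEK293T cells stably expressing AR and SRC-1 fused to Venus YFP fragments, imaged 8 h after dosing. Complementation fluorescence scored as nuclear/cytoplasmic ratio at 488 nm in at least 400 cells per image; gain fitted versus DMSO.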
# [5] = biological target: rat Mineralocorticoid Receptor (MR), Nr3c2 (gene 25672) (UniProt P22199); assay: NVS_NR_rMR: NovaScreen (NVS) Nuclear Receptor Binding Assay for rat Mineralocorticoid Receptor (MR) (AID 2283355)
# rat Mineralocorticoid Receptor (MR), Nr3c2 (gene 25672), sequence (P22199 whole entry, looked up): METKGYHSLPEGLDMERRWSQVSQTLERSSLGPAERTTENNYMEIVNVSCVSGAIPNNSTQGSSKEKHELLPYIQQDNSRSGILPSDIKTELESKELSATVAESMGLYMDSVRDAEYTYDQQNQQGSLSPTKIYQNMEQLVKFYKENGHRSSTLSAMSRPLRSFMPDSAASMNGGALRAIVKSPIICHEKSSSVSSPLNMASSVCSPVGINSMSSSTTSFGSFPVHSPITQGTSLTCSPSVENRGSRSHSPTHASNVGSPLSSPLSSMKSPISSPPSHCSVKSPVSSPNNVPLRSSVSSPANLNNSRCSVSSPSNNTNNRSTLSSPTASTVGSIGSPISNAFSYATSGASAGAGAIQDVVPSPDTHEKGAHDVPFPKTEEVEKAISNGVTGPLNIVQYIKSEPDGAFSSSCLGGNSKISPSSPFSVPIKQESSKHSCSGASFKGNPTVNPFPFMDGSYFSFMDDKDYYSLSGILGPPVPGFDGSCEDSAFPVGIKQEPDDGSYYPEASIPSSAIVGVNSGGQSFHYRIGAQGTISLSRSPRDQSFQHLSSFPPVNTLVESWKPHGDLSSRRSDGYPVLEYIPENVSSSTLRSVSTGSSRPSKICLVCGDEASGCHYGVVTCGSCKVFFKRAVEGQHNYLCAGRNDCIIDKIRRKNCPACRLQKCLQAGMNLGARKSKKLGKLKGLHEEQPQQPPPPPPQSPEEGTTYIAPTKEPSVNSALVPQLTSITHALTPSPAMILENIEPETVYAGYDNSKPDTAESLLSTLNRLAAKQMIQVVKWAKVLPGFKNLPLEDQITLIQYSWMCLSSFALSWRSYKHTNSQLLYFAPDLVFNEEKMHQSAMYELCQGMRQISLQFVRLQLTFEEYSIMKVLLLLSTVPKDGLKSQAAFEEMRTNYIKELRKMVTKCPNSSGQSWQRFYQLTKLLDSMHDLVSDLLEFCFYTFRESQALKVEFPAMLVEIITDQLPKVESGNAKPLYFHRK
# How it was run: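 Cell-free radioligand binding to mineralocorticoid receptor from adrenalectomized rat brain supernatant, scintillation counting after 24 h. Primary screen in duplicate at 25 uM; actives retested in concentration series. Loss of specific binding versus DMSO.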
# [6] = biological target: Retinoic acid receptor alpha (Homo sapiens) (UniProt P10276); assay: NVS_NR_hRAR_Antagonist: NovaScreen (NVS) Nuclear Receptor Binding Assay for human Retinoic Acid Alpha Receptor Antagonism (RAR) (AID 2283358)
# Retinoic acid receptor alpha (Homo sapiens), sequence (P10276 whole entry, looked up): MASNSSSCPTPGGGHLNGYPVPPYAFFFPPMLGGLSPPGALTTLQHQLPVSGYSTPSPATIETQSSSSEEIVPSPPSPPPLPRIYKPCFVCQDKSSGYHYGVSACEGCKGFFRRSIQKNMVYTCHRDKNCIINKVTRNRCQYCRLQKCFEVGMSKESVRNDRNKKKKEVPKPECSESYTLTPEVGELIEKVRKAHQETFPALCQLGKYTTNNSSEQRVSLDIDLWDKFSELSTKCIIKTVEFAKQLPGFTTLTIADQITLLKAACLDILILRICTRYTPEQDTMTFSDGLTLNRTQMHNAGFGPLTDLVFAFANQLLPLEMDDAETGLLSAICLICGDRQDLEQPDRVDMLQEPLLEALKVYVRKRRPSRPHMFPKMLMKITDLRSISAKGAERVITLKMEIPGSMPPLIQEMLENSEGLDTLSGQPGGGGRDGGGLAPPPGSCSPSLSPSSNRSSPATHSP
# How it was run: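 Cell-free TR-FRET binding assay with extracted human RARalpha in antagonist mode, read 2 h after dosing. Loss of signal was fitted relative to DMSO; the primary screen used 25 uM in duplicate, with concentration series on follow-up.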
# [7] = biological target: Estrogen receptor (Homo sapiens) (UniProt P03372); assay: OT_ER_ERaERa_1440: Odyssey Thera (OT) 24-hour HEK293T Protein-Complementation Assay for Estrogen Receptor-alpha/-alpha Homodimer (AID 2283349);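 further: hits raise fluorescence above DMSO for agonists and antagonists alike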
# Estrogen receptor (Homo sapiens), sequence (P03372 whole entry, looked up, the tested form may be a part): as the sequence (P03372 whole entry, looked up, the tested form may be a part) above
# How it was run: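 HEK293T cells stably expressing the human ER alpha ligand-binding domain (aa 310-547) as a homodimer PCA were dosed for 24 hours. Fluorescence intensity was read by laser scanning cytometry, and gain of signal was fitted relative to DMSO vehicle.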
# [8] = biological target: Estrogen receptor (Homo sapiens) (UniProt P03372); assay: OT_ER_ERaERa_0480: Odyssey Thera (OT) 8-hour HEK293T Protein-Complementation Assay for Estrogen Receptor-alpha/-alpha Homodimer (AID 2283351);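 further: rise in fluorescence from reassembled reporter fragments on ERα LBD homodimer in nucleus or whole cell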
# How it was run: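 HEK293T, stable ERα LBD (aa 310-547) PCA homodimer; 8 h compound exposure; fluorescence intensity, laser scanning cytometer; positive fitting direction, DMSO baseline.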
# [9] = biological target: Androgen Receptor/SRC-1 Co-activator, AR (gene 367) (UniProt P10275); assay: OT_AR_ARSRC1_0960: Odyssey Thera (OT) 16-hour HEK293T Protein-Complementation Assay for Androgen Receptor/SRC-1 Co-activator (AID 2283353);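 further: actives raise the signal above DMSO so potency reflects increased AR and SRC-1 complex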
# How it was run: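 Split-Venus PCA, AR/SRC-1 fusions, stable HEK293T; 16 h compound exposure; imaged at 488 and 635 nm; N/C ratio (488 nm channel), min 400 cells/image; positive-direction fit, DMSO baseline.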
# [10] = biological target: T1, Estrogen receptor (Homo sapiens) + Estrogen receptor beta (Homo sapiens); assay: OT_ER_ERaERb_1440: Odyssey Thera (OT) 24-hour HEK293T Protein-Complementation Assay for Estrogen Receptor-alpha/-beta Homodimer (AID 2283356);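 further: heteromer of ER alpha and ER beta binding domains; hits raise reporter fluorescence and both agonists and antagonists give an increase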
# How it was run: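 Readout: mean fluorescence intensity in nucleus (agonists) or nucleus plus cytoplasm (antagonists), read by laser scanning cytometer after 24 h compound exposure of HEK293T cells carrying ERα/ERβ LBD fragment-complementation constructs; DMSO baseline.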
# [11] = biological target: Estrogen receptor beta (Homo sapiens) (UniProt Q92731); assay: OT_ER_ERbERb_0480: Odyssey Thera (OT) 8-hour HEK293T Protein-Complementation Assay for Estrogen Receptor-beta/-beta Homodimer (AID 2283357);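 further: active means signal gain over DMSO baseline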
# Estrogen receptor beta (Homo sapiens), sequence (Q92731 whole entry, looked up, the tested form may be a part): as the sequence (Q92731 whole entry, looked up, the tested form may be a part) above
# How it was run: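 Fluorescence intensity, nuclear for agonists and nuclear plus cytoplasmic for antagonists, was quantified by laser scanning cytometry versus vehicle after 8 h treatment. The cells were HEK293T stably carrying ER beta LBD fragment-complementation partners.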
# [12] = biological target: Estrogen receptor (Homo sapiens) (UniProt P03372); assay: NVS_NR_hER: NovaScreen (NVS) Nuclear Receptor Binding Assay for human Estrogen Receptor (ER) (AID 2283348)
# How it was run: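 Radioligand competitive displacement binding to estrogen receptor from MCF7 extract, cell-free; 18 h after dosing, scintillation read-out. Primary screen in duplicate at 25 uM; actives followed up in concentration series; loss of signal vs DMSO.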
compound,measurement,setting,value
CC(C)[N+](C)(CCOC(=O)C1c2ccccc2Oc2ccccc21)C(C)C,AC50,[1],9.05 µM (active)
CC1=CP(=O)(c2ccccc2)CC1 (stereo unspecified),outcome,[1],inactive
C1CNCCN1,AC50,[2],25 µM (active)
CO[Si](C)(C)OC,outcome,[3],inactive
CC(=O)OCc1ccccc1,outcome,[4],inactive
N#Cc1ccc(C(c2ccc(C#N)cc2)n2cncn2)cc1,outcome,[4],inactive
Oc1ccc(/C=C/c2cc(O)cc(O)c2)cc1,outcome,[5],inactive
O=c1c(O)c(-c2ccc(O)cc2O)oc2cc(O)cc(O)c12,AC50,[6],6.95 µM (active)
CCCCCCCCCCCCCCCCCCOS(=O)(=O)O,outcome,[6],inactive
COc1ccc(C(=O)c2ccccc2)c(O)c1,AC50,[7],66.7 µM (active)
same,AC50,[8],58.4 µM (active)
same,outcome,[9],inactive
same,outcome,[4],inactive
same,AC50,[10],58.7 µM (active)
same,AC50,[11],50 µM (active)
Cc1ccc(C)c(OCCCC(C)(C)C(=O)O)c1,outcome,[7],inactive
same,outcome,[8],inactive
same,outcome,[9],inactive
same,outcome,[4],inactive
same,outcome,[5],inactive
same,outcome,[10],inactive
CCCCCCOc1ccc(N)cc1,AC50,[7],23.9 µM (active)
same,outcome,[8],inactive
NC(=O)Nc1ccccc1,outcome,[7],inactive
same,outcome,[3],inactive
same,outcome,[10],inactive
same,outcome,[11],inactive
same,outcome,[6],inactive
CC(=O)/C=C/C1C(C)=CCCC1(C)C (stereo unspecified),outcome,[7],inactive
same,outcome,[8],inactive
CCCCc1ccc(Cl)cc1,outcome,[7],inactive
same,outcome,[8],inactive
same,outcome,[10],inactive
same,outcome,[11],inactive
CC12CCC(CC1)C(C)(C)O2,outcome,[7],inactive
same,outcome,[8],inactive
CCC1COC(=O)O1 (stereo unspecified),outcome,[7],inactive
same,outcome,[8],inactive
O=C(O)CC(C(=O)O)S(=O)(=O)O (stereo unspecified),outcome,[7],inactive
same,outcome,[8],inactive
CCCCCCCCCC(C)=O,outcome,[7],inactive
same,AC50,[8],68.5 µM (active)
same,outcome,[9],inactive
same,outcome,[4],inactive
same,outcome,[10],inactive
same,outcome,[11],inactive
CC(C)(C)N,outcome,[7],inactive
same,outcome,[8],inactive
CCCCC(CC)COC(=O)/C=C/c1ccc(OC)cc1 (stereo unspecified),outcome,[7],inactive
same,outcome,[8],inactive
same,AC50,[9],50 µM (active)
same,outcome,[4],inactive
O=C(O)/C=C/c1ccccc1,AC50,[7],34.2 µM (active)
same,outcome,[8],inactive
C=C(C)C1CC=C(C)CC1 (stereo unspecified),outcome,[7],inactive
same,outcome,[8],inactive
CCc1cccc(C)c1N,AC50,[7],74.6 µM (active)
same,outcome,[8],inactive
same,outcome,[9],inactive
same,outcome,[4],inactive
CCCCCCCCCCCC(=O)N(C)CC(=O)O,outcome,[12],inactive
same,outcome,[7],inactive
same,outcome,[8],inactive
same,outcome,[10],inactive
same,outcome,[11],inactive
CCc1occc(=O)c1O,outcome,[7],inactive
same,outcome,[8],inactive
CC1(C)[C@@H]2CC[C@@]1(C)C(=O)C2,outcome,[7],inactive
same,outcome,[8],inactive
same,outcome,[3],inactive
same,outcome,[10],inactive
same,outcome,[11],inactive
CCC(C)(O)CCCC(C)C (stereo unspecified),outcome,[7],inactive
same,outcome,[8],inactive
C[Si]1(C)O[Si](C)(C)O[Si](C)(C)O[Si](C)(C)O[Si](C)(C)O1,AC50,[7],50 µM (active)
same,outcome,[8],inactive
CCCCCC(=O)OCC,outcome,[7],inactive
same,outcome,[8],inactive
same,outcome,[10],inactive
same,outcome,[11],inactive
Cc1c(C(=O)c2c[nH]n(C)c2=O)ccc(S(C)(=O)=O)c1C1=NOCC1,outcome,[7],inactive
same,outcome,[8],inactive
same,outcome,[9],inactive
same,outcome,[10],inactive
same,outcome,[11],inactive
O=C(O)CCC(=O)O,outcome,[7],inactive
same,outcome,[8],inactive
C=C[C@@]1(C)CC(=O)[C@]2(O)[C@@]3(C)[C@@H](O)CCC(C)(C)[C@@H]3[C@H](O)[C@H](OC(C)=O)[C@@]2(C)O1,outcome,[7],inactive
same,outcome,[8],inactive
same,outcome,[3],inactive
same,AC50,[10],36.1 µM (active)
same,outcome,[11],inactive
COC(=O)c1ccccc1C,outcome,[7],inactive
same,outcome,[8],inactive
same,outcome,[10],inactive
O=C(Oc1ccccc1)c1ccccc1O,outcome,[7],inactive
same,outcome,[8],inactive
O=C(OCCc1ccccc1)c1ccccc1,outcome,[7],inactive
same,outcome,[8],inactive
CC1=CC=C(C(C)C)CC1,AC50,[7],31.5 µM (active)
same,outcome,[8],inactive
O=S(=O)(O)c1ccc(N=Nc2c(O)ccc3ccccc23)cc1,outcome,[7],inactive
same,outcome,[8],inactive
same,outcome,[10],inactive
CCCCCCCCCCCCCC(=O)OC(C)C,outcome,[7],inactive
same,outcome,[8],inactive
same,outcome,[3],inactive
same,outcome,[9],inactive
same,outcome,[4],inactive
same,outcome,[10],inactive
CC(C)COC(=O)CC(C(=O)OCC(C)C)S(=O)(=O)O (stereo unspecified),outcome,[7],inactive
same,outcome,[8],inactive
same,outcome,[10],inactive
same,outcome,[11],inactive
COc1cc(O)c(C(=O)c2ccccc2)cc1S(=O)(=O)O,outcome,[7],inactive
same,outcome,[8],inactive
same,outcome,[9],inactive
same,outcome,[4],inactive
same,outcome,[10],inactive
same,outcome,[11],inactive
CCC[Si](OC)(OC)OC,outcome,[7],inactive
same,outcome,[8],inactive
same,outcome,[9],inactive
same,outcome,[4],inactive
same,outcome,[10],inactive
same,outcome,[11],inactive
CCCC=C(C=O)CC,outcome,[7],inactive
same,outcome,[8],inactive
same,outcome,[10],inactive
same,outcome,[11],inactive
Fc1ccc(Br)cc1,outcome,[7],inactive
same,outcome,[8],inactive
O=C(O)c1ccc2c(c1)C(=O)OC2=O,outcome,[7],inactive
same,outcome,[8],inactive
same,outcome,[3],inactive
same,outcome,[9],inactive
same,outcome,[10],inactive
same,outcome,[11],inactive
CC(=O)c1ccccc1O,outcome,[7],inactive
same,outcome,[8],inactive
CCCCCCCO,outcome,[7],inactive
same,outcome,[8],inactive
same,outcome,[10],inactive
same,outcome,[11],inactive
CCCCOCCOC(=O)COc1ccc(Cl)cc1Cl,outcome,[7],inactive
same,outcome,[8],inactive
same,outcome,[10],inactive
CCCC(CC)c1ccccc1 (stereo unspecified),outcome,[7],inactive
same,outcome,[8],inactive
same,outcome,[10],inactive
same,outcome,[11],inactive

# Reference: PubChem BioAssay (EPA / NIEHS)
